Results on 29 compounds are retold here after ChEMBL document CHEMBL4513216, “Probing the Open Global Health Chemical Diversity Library for Multistage-Active Starting Points for Next-Generation Antimalarials” (ACS Infect Dis, 2020).

Hit rate of the full screen: of about 68,000 compounds, about 2,700 (4%) showed an effect of 50% or more. For the sample, strong results were picked, then their nearest neighbours and some compounds at random.

This assay deals with Plasmodium berghei. Briefly: Screen against P. berghei liver stage (PbLuc), transformed with Luciferase, at 2uM. As to conditions: tested at 2 uM. The format is functional, HepG2.
Take `O=S(=O)(N1CCCCC1)N1CCC(Oc2cnccn2)CC1`: the INHIBITION amounted to 41.98%.
The value for `COc1ccc(CN2CCO[C@H]3[C@H](OCc4ccncc4)CC[C@@H]32)cc1` was -3.18%.
The value for `Cc1ncc(CN2CCOC(CNc3cccnn3)C2)s1` (centres undefined) was 58.05%.
The value for `O=C(Cc1ccc(O)c(Cl)c1)N1CCN(CC2CC2)[C@@H]2CS(=O)(=O)C[C@@H]21` was -3.88%; that for `CCN(C)C[C@@H]1CN(Cc2cccc(Cl)c2)C[C@@H]1CO` was 38.97%; that for `CC(C)n1cnc2c(-c3cccnc3)nc(C3CCNCC3)cc21` was -17.24%.
For the compound `CC(C)(C)CN1CCC(c2nnc(Cn3ccnc3)n2C2CC2)CC1`, the INHIBITION was -13.72%.
The value for `CCOc1ccc(Br)cc1C1CCCN1` (centres undefined) was 53.55%; that for `COc1cccc2c1CCC2NC(=O)NCc1csc(N(C)C)n1` (centres undefined) was -57.02%; that for `COCCNc1ccccc1CNC(=O)C1CCCOC1` (centres undefined) was -4.26%.
Next, `NCCC(=O)N1CCC2(CC1)CN(C(=O)Cc1ccc(Cl)cc1)CCO2`: 10.62%; `c1cnc(NCCCOC2CCOCC2)nc1`: 74.34%.
Next, `Cc1nc(CCN)cc(N2CCC(O)(c3ccc(Cl)cc3)CC2)n1`: 11.38%; `CCCC1COCCN1Cc1ccc(C(=O)O)cc1` (centres undefined): 55.7%; `CC(=O)N1C[C@@H](F)[C@@H](OCc2nc3ccc(C#N)cc3[nH]2)C1`: 36.99%.
Consider `CNC(=O)[C@@H](c1ccccc1OC)N1CCC[C@H]1C(=O)N1CC[C@@H](O)C1`, for which the INHIBITION was 50.91%.
Turning to `COc1cccc(F)c1-c1nc2c([nH]1)c(C1CC1)nn2C`, the INHIBITION is 21.14%.
The value for `O=C(NC(c1ccc(Cl)cc1)c1cccnc1)C1CC1` (centres undefined) was -58.01%.
Next, `Cc1cc(C)c(S(=O)(=O)Nc2c(C)nc(N(C)C)nc2C)cc1C`: -46.61%; `CN(C)c1cc2c(nn1)CCN(C(=O)C1Cc3ccccc3O1)C2` (centres undefined): 11.24%; `CNc1nc(N2CCC3(CCCNC3=O)C2)nc2c1CCC2` (centres undefined): 56.49%.
The value for `Cc1cn2nc(N3CCCC3CC(C)(C)C)sc2n1` (centres undefined) was 29.11%; that for `CCC[C@H]1CN(CCOC)C[C@@H]1NC(=O)Cn1cc(C)cn1` was -17.99%.
Consider `CC(C)(C)C(NC(=O)CCS(C)(=O)=O)c1ccc(F)cc1F` (centres undefined), for which the INHIBITION came out at 41.84%.
Next, `O=C(O)Cn1ccc(=O)c2cc(F)ccc21`: 3.88%.
Next, `CCN(CC)S(=O)(=O)NCC(O)c1c(Cl)cccc1Cl` (centres undefined): 51%.
The value for `CC[C@@H]1N(CC2CC2)CCC[C@]12CCC(=O)N2` was 10.49%.
For the compound `Cc1ccc(S(=O)(=O)N2CCC(N3CCCCC3)CC2)cc1C`, the INHIBITION stood at -25.62%.
As to `CN(CC1CCCCO1)S(=O)(=O)c1cccc(C(=O)N2CCOCC2)c1` (centres undefined), the INHIBITION came to -40.47%.
